The target in assay [1] is D(1A) dopamine receptor (Homo sapiens) (UniProt P21728). In words: HTS Assay for Allosteric Agonists of the Human D1 Dopamine Receptor: Primary Screen for Potentiators (AID 488982). Also: 0% is about no effect. The settings on record: HEK293 T-REx D1 inducible cells, calcium flux, kinetic fluorescence; series mostly up to 8.37 µM. In outline: (§1)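 Calcium flux in an inducible, force-coupled HEK293 Trex D1 line (overnight at 30 C): agonist mode is the 180 s kinetic read after compound; potentiator mode is the following 180 s read after dopamine at EC20.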
Sequence of D(1A) dopamine receptor (Homo sapiens) (P21728 whole entry, looked up): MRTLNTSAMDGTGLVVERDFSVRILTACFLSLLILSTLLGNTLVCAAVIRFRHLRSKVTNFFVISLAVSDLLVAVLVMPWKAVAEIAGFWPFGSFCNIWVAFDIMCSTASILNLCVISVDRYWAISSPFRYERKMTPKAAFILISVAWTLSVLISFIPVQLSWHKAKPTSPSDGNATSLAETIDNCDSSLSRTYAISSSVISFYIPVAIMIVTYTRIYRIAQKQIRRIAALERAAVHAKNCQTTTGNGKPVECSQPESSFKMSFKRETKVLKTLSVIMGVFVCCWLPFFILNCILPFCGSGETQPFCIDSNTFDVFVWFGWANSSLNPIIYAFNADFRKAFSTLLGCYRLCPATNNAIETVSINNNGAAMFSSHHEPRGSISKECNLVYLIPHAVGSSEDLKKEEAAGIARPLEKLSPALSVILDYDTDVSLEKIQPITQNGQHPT

For assay [2] the target is unchanged. Nature of the assay: HTS Assay for Allosteric Agonists of the Human D1 Dopamine Receptor: Primary Screen for Antagonists (AID 488983).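 Also: calcium flux response to an EC80 dopamine challenge measured with no-wash dye; nearly all actives have a fitted effect of over 65% in size.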 Also: potency is read from the fitted curve at half-maximal effect. The settings on record: D1 receptor cell assay, antagonist mode, qHTS titration; series mostly up to 41.8 µM. In a few lines:
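Calcium-flux read-out in inducible HEK293 T-REx cells expressing D1, dye-loaded 30–90 min at room temperature. Kinetic reads: 180 s after compound (agonist phase), then 180 s after an EC80 dopamine challenge.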

Assay [3] in a line: Validation screen for small molecules that induce genotoxicity in human embryonic kidney (HEK293T) cells expressing luciferase-tagged ELG1 (AID 493106). Also: 0% is about no effect. As to conditions: luminescence; series mostly up to 46.1 µM. In outline:
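ELG1-luciferase reporter readout (ONE-Glo, 30 min, room temperature) after 16 hr compound treatment at 37 °C of HEK293T cells at 2,000 per well. Rising luminescence flags genotoxic stress.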

Assay [4] deals with ATPase family AAA domain-containing protein 5 (Homo sapiens) (UniProt Q96QE3). Nature of the assay: Validation screen for small molecules that inhibit ELG1-dependent DNA repair in human embryonic kidney (HEK293T) cells expressing luciferase-tagged ELG1 (AID 493107). Also: nearly all actives have a fitted effect of over 70% in size. Also: potency is read from the fitted curve at half-maximal effect. The settings on record: HEK293T ELG1-luciferase level, luminescence, 5-fluorouridine co-treatment, 16 h; series mostly up to 46.1 µM. In a few lines: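 Luciferase read-out, ONE-Glo, 30 min at room temperature, follows 16 h co-exposure at 37 C of compound and the DNA-damaging agent 5-fluorouridine. Cells: HEK293T with ELG1-luciferase fusion, 2,000 per well, DMSO as vehicle.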
Sequence of ATPase family AAA domain-containing protein 5 (Homo sapiens) (Q96QE3 whole entry, looked up, the tested form may be a part): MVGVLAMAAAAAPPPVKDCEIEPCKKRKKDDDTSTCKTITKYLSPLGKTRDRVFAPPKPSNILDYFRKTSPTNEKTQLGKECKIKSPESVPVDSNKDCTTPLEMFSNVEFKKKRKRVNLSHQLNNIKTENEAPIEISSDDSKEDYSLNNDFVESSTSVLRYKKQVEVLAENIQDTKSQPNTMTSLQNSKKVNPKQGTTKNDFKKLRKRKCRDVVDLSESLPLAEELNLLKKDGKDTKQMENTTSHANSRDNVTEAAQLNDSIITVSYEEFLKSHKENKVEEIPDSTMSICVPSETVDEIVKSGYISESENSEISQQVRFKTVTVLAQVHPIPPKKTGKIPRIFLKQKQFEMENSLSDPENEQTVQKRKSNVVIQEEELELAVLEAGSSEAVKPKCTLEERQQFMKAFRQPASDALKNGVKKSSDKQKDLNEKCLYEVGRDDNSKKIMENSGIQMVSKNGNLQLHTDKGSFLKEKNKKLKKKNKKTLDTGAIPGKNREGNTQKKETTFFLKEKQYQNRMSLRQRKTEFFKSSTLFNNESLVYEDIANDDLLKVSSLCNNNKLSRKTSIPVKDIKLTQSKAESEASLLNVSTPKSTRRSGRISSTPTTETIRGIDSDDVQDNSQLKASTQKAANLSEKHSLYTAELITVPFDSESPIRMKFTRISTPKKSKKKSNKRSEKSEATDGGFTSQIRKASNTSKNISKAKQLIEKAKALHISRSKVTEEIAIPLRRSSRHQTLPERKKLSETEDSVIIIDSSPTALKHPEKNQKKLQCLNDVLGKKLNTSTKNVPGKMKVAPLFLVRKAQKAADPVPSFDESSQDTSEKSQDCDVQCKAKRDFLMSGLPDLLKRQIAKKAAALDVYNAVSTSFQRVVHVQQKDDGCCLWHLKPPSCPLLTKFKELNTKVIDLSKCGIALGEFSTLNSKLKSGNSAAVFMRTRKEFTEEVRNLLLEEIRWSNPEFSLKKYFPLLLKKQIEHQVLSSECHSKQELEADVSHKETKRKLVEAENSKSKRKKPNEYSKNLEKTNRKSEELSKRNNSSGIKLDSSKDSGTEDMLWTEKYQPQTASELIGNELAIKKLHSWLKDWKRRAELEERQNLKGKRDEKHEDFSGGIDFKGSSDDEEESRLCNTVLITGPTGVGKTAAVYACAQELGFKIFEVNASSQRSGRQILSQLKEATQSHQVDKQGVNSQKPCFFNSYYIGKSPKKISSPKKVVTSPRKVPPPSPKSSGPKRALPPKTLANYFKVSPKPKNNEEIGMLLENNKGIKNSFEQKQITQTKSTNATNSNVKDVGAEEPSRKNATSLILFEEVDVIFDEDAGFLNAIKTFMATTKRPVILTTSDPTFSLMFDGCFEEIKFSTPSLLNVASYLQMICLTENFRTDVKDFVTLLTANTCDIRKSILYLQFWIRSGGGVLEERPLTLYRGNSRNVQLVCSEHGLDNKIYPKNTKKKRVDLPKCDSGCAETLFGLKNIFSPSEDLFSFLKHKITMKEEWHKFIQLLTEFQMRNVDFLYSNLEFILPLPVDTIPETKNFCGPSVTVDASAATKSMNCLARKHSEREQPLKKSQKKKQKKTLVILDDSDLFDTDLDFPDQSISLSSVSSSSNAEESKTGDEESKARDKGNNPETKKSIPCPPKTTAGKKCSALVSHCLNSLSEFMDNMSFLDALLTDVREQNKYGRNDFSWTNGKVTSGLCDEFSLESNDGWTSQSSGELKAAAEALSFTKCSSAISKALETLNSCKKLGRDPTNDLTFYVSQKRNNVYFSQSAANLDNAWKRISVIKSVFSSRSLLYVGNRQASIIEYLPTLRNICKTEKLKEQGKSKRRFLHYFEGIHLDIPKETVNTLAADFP

Assay [5] deals with Thyrotropin-releasing hormone receptor (Homo sapiens) (UniProt P34981). In words: qHTS for Small Molecule Agonists and Allosteric Enhancers of Human TRH Receptor: Validation Screen for Agonists (AID 493127;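 active = calcium activation more than 3 SD above the typical response in the agonist read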;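 also: intracellular calcium rise by fluo-8 fluorescence before TRH EC20 addition; 0% is about no effect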). As to conditions: TRH receptor agonist cell assay; at 2 µM; stronger effect = higher value. In outline: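 Compound-evoked intracellular calcium release in fluo-8-loaded TRHR cells, read kinetically on FDSS (Ex 480/Em 530, 1 s/cycle) after 23 nL pintool transfer. Agonist phase preceded 10 nM TRH EC20 addition.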
Sequence of Thyrotropin-releasing hormone receptor (Homo sapiens) (P34981 whole entry, looked up): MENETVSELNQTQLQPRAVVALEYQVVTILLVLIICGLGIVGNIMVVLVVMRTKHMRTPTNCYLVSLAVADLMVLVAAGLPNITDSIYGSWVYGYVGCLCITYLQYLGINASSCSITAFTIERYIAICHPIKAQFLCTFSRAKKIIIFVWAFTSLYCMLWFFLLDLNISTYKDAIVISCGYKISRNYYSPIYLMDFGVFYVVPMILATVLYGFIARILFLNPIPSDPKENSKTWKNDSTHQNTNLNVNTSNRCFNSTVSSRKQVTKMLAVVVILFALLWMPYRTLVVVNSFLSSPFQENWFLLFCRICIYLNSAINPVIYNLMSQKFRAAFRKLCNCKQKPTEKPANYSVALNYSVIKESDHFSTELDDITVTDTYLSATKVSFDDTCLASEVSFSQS

A short description of assay [6]: qHTS for Inhibitors of Cell Surface uPA Generation: Validation Assay (AID 493164).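 Also: RAW 264.7 macrophage cells exposed to compound for 18 h; 0% is about no effect.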 As to conditions: mouse cells, plasminogen activation; series mostly up to 38.3 µM. In a few lines: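 ATP-Lite luminescence read-out: ATP remains high when uPA activity-dependent LF translocation into the cytoplasm is blocked. RAW 264.7 cells, 18 h compound exposure at 37 C; 7-point titration, 2.45 nM to 38.3 uM final.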

Assay [7] is described as follows: Nrf2 qHTS screen for inhibitors: Validation (AID 493153; active = well fitted inhibition curve with a large enough effect in the main read-out, with a control signal flat, not every such curve was filed as active). The settings on record: A549 ARE-Fluc reporter, 18-24 h; Potency: luciferase luminescence; viability change: measured here: cytotoxicity max response; luciferase luminescence, at 46.1 µM (top of the series). In outline:
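Concentration-response on A549 ARE_Fluc reporter cells exposed 18-24 h at 37 C, 5% CO2. Cytotoxicity read first by CellTiter-Fluor fluorescence (Ex 405/Em 525), then Nrf2 inhibition by BugLite luminescence after 15 min.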

Assay [8] has as its target D(1A) dopamine receptor (Homo sapiens) (UniProt P21728). Nature of the assay: HTS Assay for Allosteric Agonists of the Human D1 Dopamine Receptor: Primary Screen for Agonists (AID 488981). Also: potency is read from the fitted curve at half-maximal effect. As to activation: 0% is about no effect. As to conditions: Inducible HEK293 T-REx D1 cells, calcium-flux fluorescence, 180 s kinetic; series mostly up to 41.8 µM. In a few lines:
as §1

Assay [9] concerns the target ATP-dependent 6-phosphofructokinase (Trypanosoma brucei brucei) (UniProt O15648). In words: qHTS Assay to Find Inhibitors of T. brucei phosphofructokinase: hit validation (AID 492961).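 Also: luminescence reports ADP formed as PFK phosphorylates fructose-6-phosphate with ATP; % is scaled to controls: 0 for no effect and ±100 for the full control effect.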 The settings on record: T. brucei PFK, ADP-Glo luminescence; series mostly up to 51.4 µM. In outline:
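Measures ADP output of PFK (1.25 nM) at 0.1 mM ATP, 0.5 mM F6P, pH 8.0 TEA buffer with 5 mM MgCl2. No-enzyme wells define full inhibition; uninhibited enzyme wells define zero.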

Results filed as inconclusive are left out. Activity calls are given as the source filed them. Unless noted, calls follow the shape of the dose curve; as a rule, active = well fitted curve in the direction sought with a large enough effect; inconclusive = small, poorly fitted or top-dose-only effect, or another doubt; inactive = no such curve, though single readings can be large; an effect the other way counts as inactive or inconclusive.

The values that follow come from PubChem BioAssay (NCATS).

Sequence of ATP-dependent 6-phosphofructokinase (Trypanosoma brucei brucei) (O15648 whole entry, looked up): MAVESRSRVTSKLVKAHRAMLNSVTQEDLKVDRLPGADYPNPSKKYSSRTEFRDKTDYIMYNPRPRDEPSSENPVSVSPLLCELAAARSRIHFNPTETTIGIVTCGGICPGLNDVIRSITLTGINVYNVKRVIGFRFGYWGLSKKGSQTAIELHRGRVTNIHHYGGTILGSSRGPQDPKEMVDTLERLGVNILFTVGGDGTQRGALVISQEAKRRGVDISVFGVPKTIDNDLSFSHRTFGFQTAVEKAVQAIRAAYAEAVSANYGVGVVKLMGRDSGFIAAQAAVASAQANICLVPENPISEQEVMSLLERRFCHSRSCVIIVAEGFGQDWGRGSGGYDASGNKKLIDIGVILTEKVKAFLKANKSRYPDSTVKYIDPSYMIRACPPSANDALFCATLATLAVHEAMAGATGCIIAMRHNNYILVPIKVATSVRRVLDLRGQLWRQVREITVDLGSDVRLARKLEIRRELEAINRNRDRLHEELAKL

Regarding `O=[N+]([O-])c1cc(O)c(O)c([N+](=O)[O-])c1`, the Potency result in assay [1], in [2], in assay [3] and in assay [4] was “inactive” each time. In [5], the activation is -0.438% (inactive). Moreover, the call in [6] was inactive.
Turning to `NNC(N)=O`, the Potency result in assay [1], in [2], in assay [3], in [4] and in [7] was “inactive” in each case. For the same compound, the activation in assay [5] is 0.625% (inactive). The viability change in assay [7] was -0.697%. Further, in [6], the call was inactive.
In the case of `COc1ccc2c(c1)c(CCN1CCOCC1)c(C)n2C(=O)c1cccc(Cl)c1Cl`, the Potency result in [1], in [2] and in [3] was “inactive” in each case. Moreover, the Potency in assay [4] was 8.2 µM (active). The outcome in [6] was inactive.
As to `CN1CCc2cc(O)cc3c2[C@H]1Cc1ccc(O)c(O)c1-3`, the Potency result in [1], in [3] and in [7] was “inactive” in each case. The Potency in assay [2] was 3.16 µM (active); in [4], 20.6 µM (active). In [7], the viability change is -1.2%. Moreover, the result in [6] was inactive.
Take `CCCN1CCc2cc(O)cc3c2[C@H]1Cc1ccc(O)c(O)c1-3`: the Potency result in assay [8], in assay [3], in [4] and in assay [7] was “inactive” in each case. For the same compound, the Potency in assay [2] was 0.631 µM (active). Further, in [7], the viability change was -6.67%. In [6], the result was inactive.
For `C[C@H](N)Cc1cccc(C(F)(F)F)c1`, the Potency entry in assay [1], in [2], in assay [3], in assay [4] and in assay [7] was “inactive” throughout. Moreover, in [7], the viability change was -8.9%. In assay [6], the call was inactive.
`CN1CC[C@@]2(C)c3cc(OC(=O)Nc4ccccc4)ccc3N(C)[C@@H]12`: the Potency result in assay [1], in [2], in [3], in [4] and in assay [7] was “inactive” throughout. In addition, the viability change in assay [7] was -13.9%. Also, the outcome in assay [6] was inactive.
In the case of `CCCn1c(C)c(C(=O)c2ccc3ccccc3c2)c2ccccc21`, the Potency result in assay [1], in assay [2] and in [3] was “inactive” each time. The activation in assay [5] is -5.69% (inactive). Besides, in assay [6], the result was inactive.
Turning to `c1ccc2cc(CC3=NCCN3)ccc2c1`, the Potency entry in [1], in [2], in [9], in assay [3], in assay [4] and in assay [7] was “inactive” each time. Besides, the viability change in assay [7] was -5.88%. In assay [6], the compound was called inactive.
Regarding `CNc1ccc2oc(C[C@H]3O[C@@]4(CC[C@H]3C)O[C@H]([C@H](C)C(=O)c3ccc[nH]3)[C@H](C)C[C@H]4C)nc2c1C(=O)O`, the Potency in [8] is 0.398 µM (active); in assay [4], 13 µM (active). Also, the Potency result in assay [3] was “inactive”. Also, the activation in [5] is 0.125% (inactive). The result in [6] was inactive.
